# Experimental data: PubChem BioAssay (NCATS)
# Records with an inconclusive call do not appear. Entries that show only a call come without a potency. Activity calls are given as the source filed them. Calls come from the whole dose curve; as a rule, active = well fitted inhibition curve with a large enough effect; inconclusive = small, poorly fitted or top-dose-only effect; inactive = no such curve, though single readings can be large or run the other way.
# Tests used:
# [1] = test system: Zika virus NS2B-NS3 protease (unlinked complex); assay: Primary screen GU Rhodamine qHTS for Zika virus inhibitors: Unlinked NS2B-NS3 protease assay (AID 1347159); note: nearly all actives have a fitted effect of over 60% in size
# Procedure, shortened: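 A qHTS format was used, with compound concentrations ranging up to 114 microM. Each compound was preincubated with 25 nM NS2B-NS3 protease, and the substrate was then added at 1.5 microM. Curves were fitted with a 4-parameter Hill model.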
# [2] = test system: Zika virus NS2B-NS3 protease (linked construct); assay: Primary screen NINDS Rhodamine qHTS for Zika virus inhibitors (AID 1347160); note: nearly all actives have a fitted effect of over 55% in size
# Procedure, shortened: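 Kinetic fluorescence (Ex 480 nm, Em 540 nm) over 15 min with 1.5 microM Rhodamine110 peptide and 25 nM linked protease.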
structure (smiles),measurement,setting,value
O=C(Cc1ccc(-c2ccccc2)cc1)NC1CCC1,Potency,[1],inactive
same,Potency,[2],inactive
CC(C)(O)/C=C/C1=CC(=O)[C@@](C)(O)C[C@H]1O,Potency,[1],inactive
same,Potency,[2],inactive
CC(=O)N[C@H]1[C@H](O[C@H]2CC[C@@]3(C)C(CC[C@]4(C)C3CC=C3[C@@H]5CC(C)(C)CC[C@]5(C(=O)OC5OCC(O)C(O)C5O)CC[C@]34C)C2(C)C)O[C@H](COC2OC(C)C(O)C(OC3OC(C)C(O)C(O)C3O)C2O)[C@@H](O)[C@@H]1O (stereo not given in full),Potency,[1],inactive
same,Potency,[2],inactive
CC(=O)N[C@@H](CCCCN)C(=O)N(C)[C@@H](CC(C)C)C(=O)N[C@H](C(=O)N(C)[C@@H](Cc1ccccc1)C(=O)N[C@H](Cc1ccccc1)C(N)=O)C(C)C,"activity change, negative = inhibition",[1],0% [at 11.5 µM] (inactive)
same,"activity change, negative = inhibition",[2],25% [at 4.91 µM] (inactive)
COc1c(Nc2ncc(Cl)c(N[C@H]3[C@@H](C(N)=O)[C@@H]4C=C[C@H]3C4)n2)ccc2c1CC[C@@H](N1CCOCC1)CC2,Potency,[1],inactive
same,Potency,[2],inactive
CC(C)NCC(C(=O)N1CCN(c2ncnc3c2C(C)CC3O)CC1)c1ccc(Cl)cc1 (stereo not given),Potency,[1],inactive
same,Potency,[2],inactive
COc1ccc(C2=N[C@@H](c3ccc(Cl)cc3)[C@@H](c3ccc(Cl)cc3)N2C(=O)N2CCNC(=O)C2)c(OC(C)C)c1,Potency,[1],inactive
same,Potency,[2],inactive
COc1cc(C2Oc3c(OC)cc(CCCO)cc3C2CO)ccc1O[C@H]1O[C@H](C)[C@@H](O)[C@H](O)[C@@H]1O (stereo not given in full),Potency,[1],inactive
same,Potency,[2],inactive
C[C@@H]1O[C@@H](O[C@H]2[C@H](OC(=O)[C@]34CCC(C)(C)C[C@H]3C3=CCC5[C@@]6(C)CC[C@H](O[C@@H]7O[C@H](C(=O)O)[C@@H](O)[C@H](O)[C@H]7O[C@@H]7O[C@H](CO)[C@H](O)[C@H](O)[C@H]7O)[C@@](C)(C=O)C6CC[C@@]5(C)[C@]3(C)C[C@H]4O)O[C@H](C)[C@H](O[C@@H]3O[C@H](C)[C@H](O)[C@H](O)[C@H]3O)[C@@H]2O)[C@H](O)[C@H](O)[C@H]1O[C@@H]1OC[C@@H](O)[C@H](O[C@@H]2O[C@H](CO)[C@@H](O)[C@H](O)[C@H]2O)[C@H]1O (stereo not given in full),"activity change, negative = inhibition",[1],4.39% [at 19.1 µM] (inactive)
same,outcome,[2],inactive [at 10.7 µM]
C/C=C1\[C@H](O[C@@H]2O[C@H](CO)[C@@H](O)[C@H](O)[C@H]2O)OC=C(C(=O)OC)[C@H]1CC(=O)O,Potency,[1],inactive
same,Potency,[2],inactive
O=C(c1ccc(/C=C/c2n[nH]c3ccccc23)cc1)N1CCNCC1,Potency,[1],inactive
same,Potency,[2],inactive
CC1(C)C2CC(OC3OC(COC4OCC(O)(CO)C4O)C(O)C(O)C3O)C1(C)CC2O (stereo not given),Potency,[1],inactive
same,Potency,[2],inactive
COC(=O)c1ccc(OC(CO)C(O)c2ccc(O)c(OC)c2)c(OC)c1 (stereo not given),Potency,[1],inactive
same,Potency,[2],inactive
CC(C)C(C(=O)N(C)C(C)C(N)=O)N(C)C(=O)C1CCCN1C(=O)/C=C/C=C/C(O)C(C)O (stereo not given),Potency,[1],inactive
same,Potency,[2],inactive
COC(=O)C1=COC(O[C@@H]2O[C@H](CO)[C@@H](O)[C@H](O)[C@H]2O)[C@H]2[C@@H]1[C@H](OC(=O)CCc1ccc(O)cc1)C[C@]2(C)O (stereo not given in full),Potency,[1],inactive
same,Potency,[2],inactive
COC1CC(OC2CCC3(C)C(=CCC4C3C(OC(C)=O)C(OC(=O)/C=C/c3ccccc3)C3(C)C(C(C)O)CCC43O)C2)OC(C)C1OC1CC(OC)C(OC2OC(C)C(OC3OC(CO)C(O)C(O)C3O)C(OC)C2O)C(C)O1 (stereo not given),"activity change, negative = inhibition",[1],0.295% [at 19.1 µM] (inactive)
same,"activity change, negative = inhibition",[2],23.5% [at 10.7 µM] (inactive)
CSc1ccc(C(=O)N[C@@H]2CCCC[C@@H]2NC(=O)CNC(=O)c2cc(C(F)(F)F)ccc2NC(=O)NC(C)C)cc1,Potency,[1],inactive
same,Potency,[2],inactive
C=C(CO)C12OC1C1(C)C(=CC2=O)C(O)C(O)CC1C (stereo not given),Potency,[1],inactive
same,Potency,[2],inactive
COc1c2c(c(C)c3c1C(=O)OC3)OC1(C)CC(O)C34OC(OC)(OC3(C)C)C(O)CC4(C)C1C2 (stereo not given),Potency,[1],inactive
same,Potency,[2],inactive
CCCCNc1ncc2c(-c3ccc(CN4CCN(C)CC4)cc3)cn(C3CCC(O)CC3)c2n1 (stereo not given),Potency,[1],inactive
same,Potency,[2],inactive
CC(C)[C@H]1CC[C@@]2(O)COC(=O)[C@H]2[C@@H]1/C=C(\CO)C(=O)O,Potency,[1],inactive
same,Potency,[2],inactive
O=C1C=CC2OC(c3ccccc3)C(O)C2O1 (stereo not given),Potency,[1],inactive
same,Potency,[2],inactive
COc1cc(O)c2c(c1)C1=C[C@H](O)[C@@H](O)C[C@]1(C)OC2=O,Potency,[1],inactive
same,Potency,[2],inactive
COCC1OC(OC(C)(C)C2CCC3(C)C=C(C4CCC5C4(C)CC(O)C4OC(C(C)(C)OC6OC(CO)C(O)C(O)C6NC(C)=O)CCC45C)CCC3O2)C(NC(C)=O)C(O)C1O (stereo not given),Potency,[1],inactive
same,Potency,[2],inactive
Cn1nc(C(C)(C)C)cc1C(=O)NC(Cc1cccc(Cl)c1)C(=O)NCC#N (stereo not given),Potency,[1],inactive
same,Potency,[2],inactive
COC(=O)[C@H](O)[C@H]1C(C)(C)[C@H](OC(=O)C(C)C)[C@@]2(O)C(=O)[C@]1(C)C1CC[C@]3(C)C(CC(=O)O[C@H]3c3ccoc3)[C@]13O[C@@H]32 (stereo not given in full),Potency,[1],inactive
same,Potency,[2],inactive
CC(Cc1cc2c(c(C(N)=O)c1)N(CCCO)CC2)NCCOc1ccccc1OCC(F)(F)F (stereo not given),Potency,[1],inactive
same,Potency,[2],inactive
CC(Nc1ncnc2nc[nH]c12)c1cc2cccc(Cl)c2c(=O)n1-c1ccccc1 (stereo not given),Potency,[1],inactive
same,Potency,[2],inactive
NC(=O)[C@H](O[C@@H]1O[C@H](CO)[C@@H](O)[C@H](O)[C@H]1O)c1ccccc1,Potency,[1],inactive
same,Potency,[2],inactive
COCCOc1ccc(N2CCN(CCn3ncc4c3nc(N)n3nc(-c5ccco5)nc43)CC2)cc1,Potency,[1],inactive
same,Potency,[2],inactive
